52 variants from the emibetuzumab library of Makowski et al. (2022) can be followed below.

B1: VH:VL chains; a variant is named by its letters at X, in order (parent)
chain 1: QVQLVQSGAEVKKPGASVKVSCKASGYTFTDYXMHWVRQAPGQGLEWMGXVNPNXXXTTYNQKFEGRVTMTTDTSTSTAYMELRSLRSDDTAVYYCARXNXLDXWGQGTTVTVSS
chain 2: DIQMTQSPSSLSASVGDRVTITCSVSSSVSSIYLHWYQQKPGKAPKLLIYSTSNLASGVPSRFSGSGSGTDFTLTISSLQPEDFATYYCQVYSGYPLTFGGGTKVEIK

The other results are listed elsewhere or left out. The true hit rate is not given.

This experiment covers variants of B1. Kind of experiment: yeast display scFab, FACS + sequencing. Particulars: with MET. In short, it runs like this: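 Heavy-chain CDR mutant scFab yeast surface library, enriched by two magnetic rounds on HGFR-Fc-coated Protein A beads and then by FACS. Cells were labelled with 1 nM HGFR-Fc in PBSB with 1% milk and anti-Myc for 3 h at room temperature, and the top 50% antigen-positive cells were gated. Round-3 sorted and input populations were deep sequenced in two replicates. Antigen binding call: positive if a sequence occurred in both antigen-positive samples, negative if it occurred only in input.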
As to VKKESDSY, the antigen binding call was “no binding”.

Consider YAREDDGA, for which the antigen binding call was “no binding”.

With YRRGGSVD, the antigen binding call is “binds”. Then ARRGGSVD, with “no binding”. For YRRGTSVD, the antigen binding call is “binds”. Regarding DATGGDWA, the antigen binding call is “no binding”. Then ARRRGSGA, with “no binding”; and YARRGDGA, with “no binding”; and YRRRGVGA, with “binds”. Then YRRRGSGA, with “binds”; and YRRRGFGA, with “binds”. Regarding YRRRGAGA, the antigen binding call is given as “binds”. With YARADDSA, the antigen binding call is on record as “no binding”. The result for DTTGSSGV reads “no binding”; that for VEAGDDAA, “no binding”.

In the case of VKGRADLV, the antigen binding call is on record as “no binding”.

As to YTGTSDWY, the antigen binding call is listed as “no binding”.

As for VEGRGDGY, the antigen binding call is on record as “no binding”. Turning to YKGRGDGY, the antigen binding call is listed as “binds”. For DEGRGDWY, the antigen binding call is reported as “no binding”. For the variant YKGRGDWY, the antigen binding call is “binds”. The result for YKGRGVGY reads “binds”; that for VKGRGAGY, “binds”.

On to VKGRGVGY, for which the antigen binding call is “no binding”. Take DAGRGDGY: the antigen binding call is “no binding”. With VKGKDVGY, the antigen binding call is “no binding”. For DKEGGDAS, the antigen binding call is recorded as “no binding”. In the case of DKEGGDVA, the antigen binding call is recorded as “no binding”. Then DTAEDFGV, with “no binding”; and YKGRGAGY, with “binds”; and VGGTSDVF, with “no binding”. The result for DGGKNDGS reads “no binding”; that for DTKRTAGD, “no binding”; that for YRRRGVGS, “binds”.

In the case of YRRRGYGD, the antigen binding call was “binds”. With YRRRGAGD, the antigen binding call is listed as “binds”. With YRREGAGD, the antigen binding call is on record as “binds”. Then VTGEDDVA, with “no binding”; and DEGGTDVD, with “no binding”; and DRGGDDLV, with “no binding”. Turning to DARGGDVY, the antigen binding call was “no binding”. Then YRRRGDGD, with “binds”; and YRRRGVGD, with “binds”; and SEARSDVF, with “no binding”. As to DARGGDWV, the antigen binding call is recorded as “no binding”.

Turning to YRRGDSGV, the antigen binding call is reported as “binds”. Turning to DRRGDDGV, the antigen binding call is recorded as “no binding”.

On to ARRGAAGV, for which the antigen binding call is “no binding”. With YAGGDSGV, the antigen binding call was “no binding”. Then YRRGASGV, with “binds”; and YTRGAAGV, with “no binding”; and DARADSLV, with “no binding”.
